Fam108B counter = counter-screen for RBBP9 inhibitors: inhibitors of mouse Fam108B. recombinant Fam108B, FP-Rh probe fluorescence polarization. inhibition, % at 9.51 µM. 0.33% of 300,000 active;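 active = inhibition above the screen mean inhibition plus 3 SD, computed separately per campaign, cut at about 18% in these data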;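 also: inhibitors lower polarization as less probe binds the enzyme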
GSTO1 inh = blocks human GSTO1 in RBBP9 counter-screen; AID 1974; inhibition, % at 5.96 µM; recombinant GSTO1, activity-based probe fluorescence polarization; 1.1% of 300,000 active; P78417;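 active = inhibition above the campaign mean inhibition plus 3 SD, cut at about 35% in these data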;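 also: 0% = GSTO1-1 with DMSO and 100% = wells lacking GSTO1-1 enzyme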
Target sequence (P78417 whole entry, looked up): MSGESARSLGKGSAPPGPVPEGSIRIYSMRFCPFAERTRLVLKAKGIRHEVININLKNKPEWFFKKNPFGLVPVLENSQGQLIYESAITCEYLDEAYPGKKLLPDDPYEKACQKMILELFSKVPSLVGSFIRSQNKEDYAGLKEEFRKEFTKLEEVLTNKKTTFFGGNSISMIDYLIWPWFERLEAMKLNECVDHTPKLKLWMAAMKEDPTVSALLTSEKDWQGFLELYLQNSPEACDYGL
LYPLA2 counter = LYPLA2 (human) inhibition in PME1 counter-screen. 0.38% of 320,000 active. recombinant LYPLA2, FP-Rh probe fluorescence polarization. inhibition, % at 5.9 µM;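 active = inhibition above the screen-wide mean plus 3 SD, limit set per campaign, cut at about 26% in these data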;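 also: 0% = LYPLA2 with DMSO and 100% = wells lacking LYPLA2 enzyme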
Target sequence (O95372 whole entry, looked up): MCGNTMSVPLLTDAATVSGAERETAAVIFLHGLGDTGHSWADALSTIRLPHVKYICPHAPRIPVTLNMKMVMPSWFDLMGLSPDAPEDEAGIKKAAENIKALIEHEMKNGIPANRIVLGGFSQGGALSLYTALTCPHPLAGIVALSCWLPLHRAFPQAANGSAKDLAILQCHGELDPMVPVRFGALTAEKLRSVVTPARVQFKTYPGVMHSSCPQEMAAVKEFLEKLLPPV
LYPLA1 counter = blocks human lysophospholipase 1, a PME1 counter-screen; O75608; recombinant LYPLA1, FP-Rh probe fluorescence polarization; inhibition, % at 5.9 µM; 0.16% of 320,000 active;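 active = inhibition above the mean of all tested compounds plus 3 SD, set per campaign, cut at about 14% in these data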;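 also: inhibitors block serine hydrolase probe labeling of LYPLA1 so polarization falls; 0% = enzyme with DMSO and 100% = wells lacking LYPLA1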
Target sequence (O75608 whole entry, looked up): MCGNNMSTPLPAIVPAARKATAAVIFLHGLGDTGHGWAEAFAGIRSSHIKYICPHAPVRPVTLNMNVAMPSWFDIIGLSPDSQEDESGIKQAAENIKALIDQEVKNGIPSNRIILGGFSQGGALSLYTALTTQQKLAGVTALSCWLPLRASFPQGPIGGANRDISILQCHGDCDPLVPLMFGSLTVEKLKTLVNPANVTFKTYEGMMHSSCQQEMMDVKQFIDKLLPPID
PME-1 inh = blocks human protein phosphatase methylesterase 1; recombinant PME-1, FP-Rh probe fluorescence polarization; AID 2130; inhibition, % at 5.9 µM; Q9Y570; 0.53% of 320,000 active;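 active = inhibition above the campaign mean of all compounds plus 3 SD, cut at about 26% in these data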;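 also: competitive labeling of PME-1 active site by serine hydrolase directed probe; 0% = PME-1 with DMSO and 100% = wells lacking PME-1 enzyme; inhibitors block probe labeling so polarization falls and inhibition rises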
PAD4 inh = PAD4 (human) enzyme inhibition | Q9UM07 | recombinant PAD4, RCA probe fluorescence polarization | inhibition, % at 6.36 µM | 0.41% of 330,000 active | AID 485272;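 active = percent inhibition above a cutoff equal to the mean of all tested compounds plus 3 SD, cut at about 15% in these data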;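 also: 0% = PAD4 with RCA probe and DMSO and 100% = probe without PAD4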
GSTO1 inh conf = GSTO1 (human) inhibition, confirmation; AID 2176; shares compounds with GSTO1 inh; recombinant GSTO1, probe fluorescence polarization; 54% of 2,400 active; inhibition, % at 5.96 µM;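 active = inhibition above the primary screen's cutoff, its mean inhibition plus 3 SD, cut at about 35% in these data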;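 also: loss of polarization as inhibitors block binding of rhodamine sulfonate ester activity probe; 0% = GSTO1 with DMSO and 100% = wells lacking GSTO1 enzyme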
GSTO1 recomb ABPP = inhibitors of recombinant human GSTO1; AID 463110; inhibition, % at 1 µM; gel ABPP SE-Rh probe fluorescence; 30% of 130 active; shares compounds with GSTO1 inh;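 active = inhibition of the enzyme GSTO1 above about 75%, limit read from the data; inactive = inhibition below that limit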
LYPLA1 conf = counter-screen for PME1 inhibitors: confirmation of human LYPLA1 inhibitors | shares compounds with LYPLA1 counter | recombinant LYPLA1, FP-Rh probe fluorescence polarization | inhibition, % at 5.9 µM | 69% of 480 active;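 active = mean inhibition across replicates above the hit cutoff set in the primary screen, cut at about 15% in these data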;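 also: loss of FP-Rh probe labeling of LYPLA1 seen as lower polarization; 0% = LYPLA1 with DMSO and 100% = wells lacking LYPLA1 enzyme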
LYPLA2 confirm = counter-screen for PME1 inhibitors: confirmation of human LYPLA2 inhibitors; shares compounds with LYPLA2 counter; recombinant LYPLA2, FP-Rh probe fluorescence polarization; inhibition, % at 5.9 µM; 72% of 1,100 active;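 active = mean inhibition across replicates above the hit cutoff set in the primary screen, cut at about 26% in these data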;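 also: blocked labeling of the enzyme by serine hydrolase FP-Rh probe lowers polarization; 0% = enzyme with DMSO and 100% = wells lacking LYPLA2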
PAD4 confirm = PAD4 (human) inhibition, confirmed | shares compounds with PAD4 inh | recombinant PAD4, RCA probe fluorescence polarization | inhibition, % at 6.36 µM | 28% of 1,200 active | AID 488796;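 active = mean inhibition across replicates above the hit cutoff set by the earlier primary screen, cut at about 15% in these data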;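 also: inhibitors block active-site labeling by the probe so polarization falls; 0% = PAD4 with probe and DMSO and 100% = probe without PAD4 enzyme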
* marks the source's active call; other numbers are inactive results; . = not tested or not shown; ! = not confirmed by another sample. Hits are enriched below; roughly 1.8% of the tested compounds scored in any of these assays.

SMILES | Fam108B counter | GSTO1 inh | LYPLA2 counter | LYPLA1 counter | PME-1 inh | PAD4 inh | GSTO1 inh conf | others
CCOC(=O)c1c(NS(=O)(=O)c2ccccc2)n(CCCOC)c2nc3ccccc3nc12 | 9 | 93* | 96* | 83* | 33* | 79* | 59* | LYPLA1 conf=1;LYPLA2 confirm=0;PAD4 confirm=-5
CC(C)CN(CC(C)C)c1ccc(C=C2C(=O)NC(=S)NC2=O)cc1[N+](=O)[O-] | 11 | 42* | 9 | 1 | 9 | -5 | 27
CC[C@@H](CO)NC(=O)[C@@H]1C=C2c3cccc4c3c(cn4C)C[C@H]2N(C)C1 | 3 | 48*! | 10 | 6 | 5 | 22*! | 12 | PAD4 confirm=1
O=[N+]([O-])c1cc(O)c(O)c([N+](=O)[O-])c1 | 4 | 39* | 0 | 4 | -1 | 7 | 31
Oc1ccc2c3c1O[C@H]1c4[nH]c5ccccc5c4C[C@@]4(O)[C@@H](C2)N(CC2CC2)CC[C@]314 | -1 | 3 | 2 | 0 | -1 | -4 | .
CC(=O)N1CC(=O)Nc2ccc(F)cc2C1c1ccccc1 (stereo not drawn) | 2 | 10 | 4 | 3 | 2 | -7 | .
Cc1ccc(S(=O)(=O)NC(Cc2cnc[nH]2)C(=O)O)cc1 (stereo not drawn) | 0 | 0 | 6 | 0 | -3 | 5 | .
CC(C)CCNC(=O)c1c(N)n(Cc2ccc3c(c2)OCO3)c2nc3ccccc3nc12 | 7 | 40* | -9 | -6 | 0 | -4 | 69*
O=C(CN1CCCC1=O)N1CCOCC1 | -4 | 56* | -6 | 1 | -5 | 0 | 12
O=[N+]([O-])c1ccc(O)c([N+](=O)[O-])c1 | -1 | 3 | -1 | 3 | -3 | 1 | .
COc1cc(O)c(C(=O)O)c(-c2cc(O)c(O)cc2C)c1 | 5 | 64* | 5 | 3 | -2 | 1 | 23
COCCNC(=O)c1c(N)n(CCC(C)C)c2nc3ccccc3nc12 | 7 | 75* | -4 | -1 | 7 | 40* | 6 | PAD4 confirm=-2
Oc1ccc2c3c1O[C@H]1c4[nH]c5ccccc5c4C[C@@]4(O)C(C2)N(CC2CC2)CC[C@]314 | 4 | 40* | 3 | -3 | 2 | -3 | 3
CC1CCN(C(=O)CCl)CC1 | 4 | 93* | 10 | 4 | 2 | 1 | 95* | GSTO1 recomb ABPP=83*
CCCNC(=O)c1c(N)n(Cc2ccco2)c2nc3ccccc3nc12 | 3 | 17 | -1 | 2 | -5 | -15 | .
CC(C)CNC(=O)c1c(N)n(Cc2ccc3c(c2)OCO3)c2nc3ccccc3nc12 | 8 | 62* | 1 | -7 | 5 | 7 | 1
CCN(CC)C(=O)c1ccc(NC(=O)COc2ccccc2F)cc1 | -4 | 1 | -1 | 0 | -7 | -3 | .
CC(C)OC(=O)Nc1ccc(N=C(N)N[N+](=O)[O-])cc1 | 4 | 5 | 0 | -2 | -2 | -5 | .
CCc1ccccc1NC(=O)CNCc1ccccc1 | 4 | -5 | -2 | -1 | 2 | -5 | .
CCCCNC(=O)c1c(N)n(CCCOC)c2nc3ccccc3nc12 | 9 | 51* | -8 | -3 | 8 | 2 | 17
CC(C)CCn1c(N)c(C(=O)NCc2cccs2)c2nc3ccccc3nc21 | -1 | 3 | -7 | -6 | 0 | -4 | .
C=C(C)Cn1c(=O)n(CC2CS2)c2ccccc21 (stereo not drawn) | -2 | 50* | -6 | -2 | 1 | -1 | 46*
CC(C)(C)c1ccc(O)c(N=Cc2c(O)ccc3ccccc23)c1 | 9 | 69* | -3 | -2 | 1 | -6 | 8
CCOC(=O)c1c(C)[nH]c(C)c1C(=O)C(Cc1ccccc1)N(C)C (stereo not drawn) | -2 | 0 | 3 | -1 | 4 | 0 | .
O=C(O)C(Br)CBr (stereo not drawn) | . | . | -9 | -4 | 1 | 2 | .
SMILES | Fam108B counter | GSTO1 inh | LYPLA2 counter | LYPLA1 counter | PME-1 inh | PAD4 inh | GSTO1 inh conf | others
CC(C)C[C@H]1C(=O)N2CCC[C@H]2[C@]2(O)O[C@](NC(=O)[C@@H]3C=C4c5cccc6[nH]cc(c56)C[C@H]4N(C)C3)(C(C)C)C(=O)N12 | 16 | 51* | 8 | 1 | 8 | 7 | 6
N=c1sccn1Cc1ccc(Cl)cc1Cl | 0 | 75* | 0 | 3 | -3 | 0 | 7
COC(=O)C1=C(c2ccc(S(C)(=O)=O)cc2)C[C@@H]2CC[C@H]1N2C | . | . | 5 | 2 | 1 | -4 | .
O=C(O)CC1OCC=C2CN3CCC45C6=CC(=O)C(=O)C([N+](=O)[O-])=C6NC4C1C2CC35 (stereo not drawn) | 3 | 79* | -3 | 2 | 6 | 66* | 82* | PAD4 confirm=60*
Clc1ccc(CO/N=C(\Cn2ccnc2)c2ccc(Cl)cc2Cl)c(Cl)c1 | -1 | 2 | 4 | -1 | 0 | -2 | .
Cn1c(O)c(C2=NN(C(=O)CCl)C(c3ccccc3)C2)c(=O)n(C)c1=O (stereo not drawn) | 4 | 102* | 3 | 1 | 3 | 4 | 98*
CCc1ccc(OCC(=O)N2CCN(Cc3ccc4c(c3)OCO4)CC2)cc1 | -2 | 13 | 4 | 2 | 0 | -5 | .
O=C(CN1CCCC1=O)Nc1ccccc1 | 5 | 5 | 2 | 3 | 4 | -3 | .
C=CCC1(CN2CCCCCC2=O)C(=O)NC(=O)NC1=O | -3 | -4 | 3 | 1 | 2 | 2 | .
CCCNC(=O)c1c(N)n(Cc2ccc3c(c2)OCO3)c2nc3ccccc3nc12 | -1 | 16 | 2 | 3 | 8 | -7 | .
COCCOC(=O)c1c(N)n(Cc2ccc(OC)cc2)c2nc3ccccc3nc12 | -6 | 32 | -4 | -4 | 2 | -9 | .
COc1ccc2c(c1)c(C(=O)O)c(C)n2CC(C)C | 0 | 2 | 3 | 0 | -4 | 0 | .
O=C(/C=C/c1ccc(Cl)cc1)NC(=S)N1C[C@H]2C[C@H](C1)c1cccc(=O)n1C2 | -4 | 3 | -4 | -2 | -9 | -1 | .
CC(C)CNC(=O)c1c(N)n(Cc2ccco2)c2nc3ccccc3nc12 | 15 | 42* | -10 | -8 | 0 | -31 | -1

Compound activity (PubChem)
